Results taken from PubChem BioAssay (NCI).
The panel holds about 83,000 compounds, 20% with a hit somewhere; the sample as a whole holds those more often.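 How to read the values: 0–100, growth inhibition (40 = 60% inhibited); 0, no net growth; -100 to 0, cell death (-40 = 40% of starting cells died; -100 = all dead).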 Unmarked numbers belong to inactive results. Activity calls are given as the source filed them. How the source made its calls: active means growth percent below 10; inactive means the rest.

Columns and labels:
Assay in all cases: NCI-60 one-dose screen, 48 h (100 = growth as untreated, 0 = no growth, -100 = all killed)
Settings in all cases: 10 µM unless noted
[1] = tested on: SK-MEL-2 melanoma
[2] = tested on: EKVX NSCLC
[3] = tested on: SN12C renal
[4] = tested on: TK-10 renal
[5] = tested on: ACHN renal
[6] = tested on: CAKI-1 renal
[7] = tested on: A498 renal
[8] = tested on: CCRF-CEM leukemia
[9] = tested on: MOLT-4 leukemia
[10] = tested on: UO-31 renal

O=C(COc1cccc(/C=C2\Cc3ccccc3C2=O)c1)c1ccc(Cl)cc1
growth [1]: 72.8% | growth [2]: 88.2% | growth [3]: 95% | growth [4]: 163% | growth [5]: 154% | growth [6]: 104% | growth [7]: 90.1% | growth [8]: 89.8% | growth [9]: 107%

COc1cc(/C=C/C(=O)CC(=O)/C=C/c2ccc(OC(=O)C3C4CC5CC(C4)CC3C5)c(OC)c2)ccc1OC(=O)C1C2CC3CC(C2)CC1C3 (stereo not drawn)
growth [1]: 93.1% | growth [2]: 109% | growth [3]: 108% | growth [4]: 96.9% | growth [5]: 144% | growth [6]: 99.6% | growth [7]: 109% | growth [8]: 89.8% | growth [9]: 103%

CCOC(=O)CCN(c1c(Cl)ssc1=O)C(C)C
growth [1]: 96.4% | growth [2]: 107% | growth [3]: 114% | growth [4]: 129% | growth [5]: 118% | growth [6]: 124% | growth [7]: 106% | growth [8]: -34.9% (active) | growth [9]: -14.5% (active)

Cc1ccc(N/N=C(/C(=O)c2ccc(Cl)cc2)c2nc(C)cc(=O)[nH]2)cc1
growth [1]: 95.3% | growth [2]: 91.5% | growth [3]: 100% | growth [4]: 136% | growth [5]: 99.1% | growth [6]: 113% | growth [7]: 108% | growth [8]: -15.1% (active) | growth [9]: 98.6%

O=c1ccn(C2CC=C(CO)O2)c(=O)[nH]1 (stereo not drawn)
growth [1]: 105% | growth [2]: 105% | growth [3]: 92.1% | growth [4]: 100% | growth [5]: 109% | growth [6]: 63.1% | growth [7]: 101% | growth [8]: 90.4% | growth [9]: 101%

CCCCc1ccc(C(N)=O)nc1
growth [1]: 96% | growth [2]: 100% | growth [3]: 98.7% | growth [4]: 103% | growth [5]: 98.8% | growth [6]: 102% | growth [7]: -4.32% (active) | growth [8]: 92% | growth [9]: 101%

O=c1[nH]c(SCc2ccccc2)nc2nc(Nc3ccc(NC(=S)Nc4ccccc4)cc3)nc(-c3ccc(O)cc3O)c12
growth [1]: 87.8% | growth [2]: 95.9% | growth [3]: 88% | growth [4]: 133% | growth [5]: 89.5% | growth [6]: 101% | growth [7]: 108% | growth [8]: 94.5% | growth [9]: 93%

CC1CN(CC(O)c2ccc(Br)cc2)CCO1 (stereo not drawn)
growth [1]: 103% | growth [2]: 120% | growth [3]: 110% | growth [4]: 110% | growth [5]: 106% | growth [6]: 103% | growth [8]: 102% | growth [9]: 97%

Cc1ccccc1NC(=O)N/C(N)=N/c1nc2ccccc2s1
growth [1]: 37.6% | growth [2]: 39.6% | growth [3]: 40% | growth [4]: 67% | growth [5]: 39.2% | growth [6]: 38.8% | growth [8]: 14.2% | growth [9]: 14.9%

Cc1cc(-c2ccccc2)cc(C)n1
growth [1]: 98.1% | growth [2]: 116% | growth [10]: 78.6% | growth [4]: 103% | growth [5]: 106% | growth [6]: 103% | growth [7]: 116% | growth [8]: 102% | growth [9]: 100%

N#Cc1c(NC(=O)c2ccco2)[n+]([O-])c2cc(Cl)c(Cl)cc2[n+]1[O-]
growth [1]: 89.9% | growth [2]: 82.4% | growth [3]: 94.1% | growth [4]: 163% | growth [5]: 110% | growth [6]: 134% | growth [9]: 1.53% (active)

CC[n+]1c(/C=C/c2ccc(N3CCCC3)cc2)cccc1/C=C/c1ccc(N2CCCC2)cc1
growth [1]: -89.8% (active) | growth [2]: -76.4% (active) | growth [10]: -92.6% (active) | growth [4]: -80.5% (active) | growth [5]: -96.3% (active) | growth [6]: -67.9% (active) | growth [7]: -93% (active) | growth [8]: -7.16% (active) | growth [9]: 10.3%

CC(C)Cn1cnc2c(NCn3nc(-c4cc(Cl)cc(Cl)c4Cl)n(/N=C/c4ccc(Cl)cc4)c3=S)nc3ccccc3c21
growth [1]: 81.8% | growth [2]: 70.6% | growth [3]: 85% | growth [4]: 90.4% | growth [5]: 81.6% | growth [6]: 63.9% | growth [7]: 96.8% | growth [9]: 82.2%

COc1ccc(C2=NN(C(N)=S)C(c3ccc4c(c3)OCO4)C2)cc1 (stereo not drawn)
growth [1]: 47% | growth [2]: 29.1% | growth [3]: 31% | growth [4]: 50.2% | growth [5]: 22% | growth [6]: 6.32% (active) | growth [7]: 49.2% | growth [8]: 5.49% (active) | growth [9]: 13.8%

O=C(N/N=C/c1cccc([N+](=O)[O-])c1)c1ccc(Br)o1
growth [1]: 103% | growth [2]: 103% | growth [3]: 142% | growth [4]: 129% | growth [5]: 156% | growth [6]: 98.3% | growth [7]: 129% | growth [8]: 78.2% | growth [9]: 132%

Nc1ccc2c(c1Br)Cc1ccccc1-2
growth [1]: 94.2% | growth [2]: 68% | growth [3]: 86.6% | growth [4]: 123% | growth [5]: 95.8% | growth [6]: 98.6% | growth [7]: 86.8% | growth [8]: 53.2% | growth [9]: 68.4%

Nc1ncnc2c1CN(Cc1ccccc1)CC2
growth [1]: 103% | growth [2]: 110% | growth [10]: 76.2% | growth [4]: 108% | growth [5]: 103% | growth [6]: 102% | growth [7]: 120% | growth [8]: 95.5% | growth [9]: 102%

O=C1C(=O)c2c(nc3ccc(Cl)cn23)-c2ccccc21
growth [1]: -90.2% (active) | growth [2]: -95.6% (active) | growth [3]: -100% (active) | growth [4]: -86.3% (active) | growth [5]: -100% (active) | growth [6]: -95.4% (active) | growth [7]: -100% (active) | growth [8]: -49.6% (active) | growth [9]: -94.5% (active)

O=CNc1ccc2c(c1)Cc1cc([N+](=O)[O-])ccc1-2
growth [1]: 19.2% | growth [2]: 36% | growth [3]: 38.9% | growth [4]: 37.6% | growth [5]: 56.6% | growth [6]: 29.9% | growth [7]: 39.2% | growth [8]: 20.9% | growth [9]: 29.7%

C(=C1c2ccccc2-c2ccccc21)c1ccncc1
growth [1]: 42.9% | growth [2]: 59.5% | growth [10]: 49.5% | growth [4]: 64.6% | growth [5]: 71.5% | growth [6]: 29.6% | growth [7]: 62% | growth [8]: 59.3% | growth [9]: 39.5%

CCOc1cc(/C=C/C(=O)CC(=O)/C=C/c2ccc(OC(=O)CNc3nc4ccc(OC)cc4s3)c(OCC)c2)ccc1OC(=O)CNc1nc2ccc(OC)cc2s1
growth [1]: 59.1% | growth [2]: 41.7% | growth [3]: 59% | growth [4]: 60.5% | growth [5]: 69.4% | growth [6]: 75.9% | growth [7]: 91.6% | growth [8]: 4.63% (active) | growth [9]: 4.13% (active)

Cc1ccc(C(=O)Cc2ccccc2)c(O)c1
growth [1]: 101% | growth [2]: 99.4% | growth [10]: 86.4% | growth [4]: 104% | growth [5]: 102% | growth [6]: 95% | growth [7]: 79.3% | growth [8]: 112% | growth [9]: 92.3%

COc1ccc2c(c1)[n+](=O)c(C(=O)/C=C/c1cc(OC)c(OC)c(OC)c1)c(C)n2[O-]
growth [1]: 57.2% | growth [2]: 61% | growth [3]: 71.5% | growth [4]: 120% | growth [5]: 65.9% | growth [6]: 105% | growth [8]: -63.6% (active) | growth [9]: 13.2%

COc1cccc(N2CCN(c3cccc(C)n3)CC2)c1
growth [1]: 94% | growth [2]: 106% | growth [3]: 105% | growth [4]: 123% | growth [5]: 108% | growth [6]: 82.4% | growth [7]: 93.9% | growth [9]: 101%

Clc1ccc(C2c3ccccc3-c3nccn32)c(Cl)c1 (stereo not drawn)
growth [1]: 80.7% | growth [2]: 60% | growth [3]: 85.4% | growth [4]: 81.3% | growth [5]: 89.7% | growth [6]: -12% (active) | growth [7]: 90.3% | growth [9]: 65.6%

CCOc1cc(/C=C/C(=O)C(C(=O)/C=C/c2ccc(OC(=O)CNc3nnc(C)s3)c(OCC)c2)C(=O)CNc2nnc(C)s2)ccc1OC(=O)CNc1nnc(C)s1
growth [1]: 11% | growth [2]: -13.9% (active) | growth [3]: -3.17% (active) | growth [4]: 32.4% | growth [5]: -85.2% (active) | growth [6]: -6.01% (active) | growth [7]: -41.7% (active) | growth [9]: -34.3% (active)

O=C(NN1C(=O)c2cc(C(=O)O)c(C(=O)O)cc2C1=O)c1ccncc1
growth [1]: 104% | growth [2]: 108% | growth [3]: 93.9% | growth [4]: 88.4% | growth [5]: 102% | growth [6]: 98.2% | growth [7]: 112% | growth [8]: 103% | growth [9]: 98.6%

Oc1ccccc1/C=N/N1CCCCCC1
growth [1]: 103% | growth [2]: 115% | growth [3]: 93.6% | growth [4]: 103% | growth [5]: 105% | growth [8]: 76% | growth [9]: 95.1%

CCCn1c(N)c(C(=O)CNc2ccc(I)cc2)c(=O)[nH]c1=O
growth [1]: -7.88% (active) | growth [2]: 77.9% | growth [3]: 44.6% | growth [4]: 59% | growth [5]: 50.7% | growth [6]: 58.3% | growth [7]: 49.2% | growth [8]: 55.9% | growth [9]: 29.2%

CCOc1cc(/C=C/C(=O)C(C(=O)/C=C/c2ccc(OC(=O)CNc3nc4ccccc4[nH]3)c(OCC)c2)C(=O)CNc2nc3ccccc3[nH]2)ccc1OC(=O)CNc1nc2ccccc2[nH]1
growth [1]: 13.2% | growth [2]: -3.49% (active) | growth [3]: -22.9% (active) | growth [4]: 31.8% | growth [5]: -45.6% (active) | growth [6]: -12.2% (active) | growth [7]: -9.48% (active) | growth [9]: -27.5% (active)
